Assay outcomes as filed in PubChem.
This is a sample that favours compounds with a hit; in the whole collection about 9.3% have one here.
Sm TGR inh = S. mansoni TGR enzyme inhibition. Potency, µM (top dose mostly 114 µM), inactives show at the top dose activity change, negative = inhibition, usual class: inhibitors. AID 485364. purified TGR, DTNB reduction, TNB absorbance 405 nm. 360,000 compounds, 3% hits; note: potency is the fitted concentration of half-maximal effect; nearly all actives have a fitted effect of over 60% in size
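Kinetic colorimetric format: TGR-catalysed, NADPH-driven DTNB reduction monitored via TNB absorbance. Enzyme dispensed at 20 nM; compound exposure 15 min at room temperature before reaction start.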
HCV inh = blocks hepatitis C virus | Huh7.5.1 HCVcc-Cre infection, luciferase reporter, 44 h | Potency, µM (doses to about 41.8 µM), for the others: top-dose activity change, negative = inhibition, most hits filed as inhibitors | 340,000 compounds, 3.4% hits | AID 651820; note: potency is the fitted concentration of half-maximal effect
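Seed cells (1,000/well) for 4 h; treat with compound and infect with HCVcc-Cre, moi about 0.5. Incubate 44 h, then detect luciferase activity.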
FMDV antiviral = foot and mouth disease virus antiviral activity. FMDV antiviral cell-based qHTS. Potency, µM (doses to about 57.9 µM), without a hit: at the top dose activity change, negative = inhibition, most hits filed as inhibitors. 410,000 compounds, 1.2% hits. AID 1159524; calls by dose curve; tested in HEK293T cells; note: read-out not given here; potency is the fitted concentration of half-maximal effect; nearly all actives have a fitted effect of over 45% in size
VACV Venus inh = inhibitors of vaccinia virus (Venus reporter) | Vaccinia virus Venus reporter expression, fluorescence | Potency, µM (titrated, usually from 36.5 µM), without a hit: at the highest dose activity change, negative = inhibition, actives largely listed as inhibitors | 330,000 compounds, 0.46% hits; calls by dose curve; tested in A549 cells; note: potency is the fitted concentration of half-maximal effect; nearly all actives have a fitted effect of over 30% in size
Vaccinia mCherry = inhibitors of vaccinia virus infection (mCherry reporter signal); Vaccinia virus mCherry reporter infection, fluorescence; Potency, µM (top dose mostly 36.5 µM), for inactives: top-dose activity change, negative = inhibition, usual class: inhibitors; 310,000 compounds, 0.63% hits; AID 720579; calls by dose curve; tested in A549 cells; note: potency is the fitted concentration of half-maximal effect; nearly all actives have a fitted effect of over 35% in size
HCMV antiviral = blocks human cytomegalovirus replication | 410,000 compounds, 4.5% hits | AID 1259415 | activity change, negative = inhibition, % at 57.5 µM | HFF cells, HCMV-luciferase reporter, 72 h; hits give low values; in the data active = activity change below about -60%; inconclusive = no clear call, values can overlap the other calls; inactive = above about -39%
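After 16 h attachment at 37C, HFF cells received test compound and HCMV-luciferase (1 PFU/cell); reporter luminescence read 72 h later, data normalized against buffer-only and known inhibitor Salinomycin.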
* hit, by the source's call. Unless noted, calls come from the whole dose curve; as a rule, active = well fitted curve in the direction sought with a large enough effect; inconclusive = small, poorly fitted or top-dose-only effect, or another doubt; inactive = no such curve, though single readings can be large; an effect the other way counts as inactive or inconclusive. % is set by controls: 0 for no effect and ±100 for the full control effect.

What do the screens show for `Cc1c(Cl)cccc1NS(=O)(=O)c1ccc(NS(=O)(=O)c2ccc3c(c2)OCCO3)cc1`?
Sm TGR inh: 10.3%; FMDV antiviral: 3.4%; VACV Venus inh: -5.6%; Vaccinia mCherry: 2.8%; HCMV antiviral: -105.5*

Results for Cc1ccc(N(C(=O)CCC(=O)Nc2nccs2)C(C(=O)NC(C)(C)C)c2ccc(O)cc2)cc1 (configuration not stated) ?
HCV inh: -15.4%; FMDV antiviral: -17.2%; VACV Venus inh: -7.2%; Vaccinia mCherry: inactive; HCMV antiviral: inconclusive

Results for CCCCCOc1ccc(C(C)(O)C(CN2CCOCC2)c2ccccc2)cc1 (configuration not stated) ?
Sm TGR inh: 2.9%; HCV inh: inconclusive; FMDV antiviral: -23.4%; HCMV antiviral: -23.5

What do the screens show for `O=C(CCCOc1ccc(Cl)cc1Cl)Nc1ccncc1`?
Sm TGR inh: -32.4%; HCV inh: inconclusive; VACV Venus inh: -27.7%; Vaccinia mCherry: -9.8%; HCMV antiviral: -60.7*

How did Cc1ccc(C(=O)NCCc2ccc(Cl)cc2)cc1-n1c(C)nc2cccnc21 do in these assays?
Sm TGR inh: -2.7%; FMDV antiviral: -18.1%; VACV Venus inh: -2.0%; Vaccinia mCherry: -9.9%; HCMV antiviral: inconclusive

How did Cc1ccc2nc(-c3ccc(NS(=O)(=O)c4ccccc4)cc3)sc2c1 do in these assays?
Sm TGR inh: -8.1%; HCV inh: -28.7%; FMDV antiviral: 75.3%; VACV Venus inh: -13.1%; Vaccinia mCherry: inconclusive; HCMV antiviral: -11.0

Results for CC1=C(C(=O)N(C(C)C)C(C)C)CC(CC(=O)NCc2cccs2)C(=O)N1CCC1=CCCCC1 (configuration not stated) ?
FMDV antiviral: 6.2%; VACV Venus inh: -22.0%; Vaccinia mCherry: 7.3%; HCMV antiviral: -21.9

What do the screens show for `CCCSc1nsc(NC(=O)Nc2ccc(F)cc2F)n1`?
Sm TGR inh: 6.7%; HCV inh: 10µM*; FMDV antiviral: 7.4%; HCMV antiviral: -100.8*

Results for CC1(C)CC2CC(C)(CN2C(=O)COC(=O)c2ccccc2C(F)(F)F)C1 (configuration not stated) ?
Sm TGR inh: -8.5%; HCV inh: inconclusive; FMDV antiviral: -5.9%; HCMV antiviral: active

Results for O=c1c(N2CCc3ccccc3C2)csc2ccc(Cl)cc12 ?
Sm TGR inh: -7.3%; FMDV antiviral: 29.5%; VACV Venus inh: -12.2%; Vaccinia mCherry: -1.1%; HCMV antiviral: 0.1

How did O=C(O)C(Cc1ccc(O)cc1)N1C(=O)c2c(Cl)c(Cl)c(Cl)c(Cl)c2C1=O (configuration not stated) do in these assays?
HCV inh: 11.7%; FMDV antiviral: -13.7%; VACV Venus inh: -16.4%; Vaccinia mCherry: -0.8%; HCMV antiviral: 34.8

How did Cc1noc(C)c1CSc1nc2sc(C)c(C)c2c(=O)n1C1CCCC1 do in these assays?
Sm TGR inh: 4.5%; HCV inh: inconclusive; FMDV antiviral: 9.8%; HCMV antiviral: 15.7

Results for Oc1ccc(/C=N/Nc2ccc(Cl)nn2)c(O)c1O ?
Sm TGR inh: 14.1µM*; HCV inh: inconclusive; FMDV antiviral: inconclusive; VACV Venus inh: -9.3%; Vaccinia mCherry: -1.4%; HCMV antiviral: -11.9

Results for COc1cccc(N2CCN(C(=O)c3ccc(CSc4nc5ccncc5[nH]4)cc3)CC2)c1 ?
Sm TGR inh: -14.4%; HCV inh: inconclusive; FMDV antiviral: -19.2%; VACV Venus inh: -14.2%; Vaccinia mCherry: -19.8%; HCMV antiviral: -86.6*

What do the screens show for `CCOC(=O)/C(=N/Nc1ccccc1OC)N1CCCc2ccccc21`?
Sm TGR inh: 39.8µM*; HCV inh: inconclusive; FMDV antiviral: 13.5%; VACV Venus inh: 3.8%; Vaccinia mCherry: inconclusive; HCMV antiviral: -1.1

Results for COc1ccc(N2C(=O)CC(NCC#N)C2=O)cc1 (configuration not stated) ?
Sm TGR inh: 14.1µM*; HCV inh: 8.0%; FMDV antiviral: -17.8%; VACV Venus inh: 0.3%; Vaccinia mCherry: inactive; HCMV antiviral: 31.1

What do the screens show for `CCN(C(=O)C=Cc1ccco1)c1ccccc1`?
HCV inh: -8.8%; FMDV antiviral: -10.3%; VACV Venus inh: -9.4%; Vaccinia mCherry: inactive; HCMV antiviral: 1.6
